Data from PubChem BioAssay AID485346 (Sanford-Burnham Center for Chemical Genomics, 2010).
About 10,000 (3%) of roughly 330,000 compounds were called active. Many of the other results were omitted from the sample, so actives are more common in it than they were. Unmarked numbers belong to inactive results.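 How the source made its calls: active means inhibition of at least 50% at 8 µM in the primary screen; inactive means the rest.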

Target: Protein Mdm4 (Homo sapiens) + E3 ubiquitin-protein ligase Mdm2 (Homo sapiens) (UniProt O15151+Q00987)
Sequence (O15151 whole entry, looked up): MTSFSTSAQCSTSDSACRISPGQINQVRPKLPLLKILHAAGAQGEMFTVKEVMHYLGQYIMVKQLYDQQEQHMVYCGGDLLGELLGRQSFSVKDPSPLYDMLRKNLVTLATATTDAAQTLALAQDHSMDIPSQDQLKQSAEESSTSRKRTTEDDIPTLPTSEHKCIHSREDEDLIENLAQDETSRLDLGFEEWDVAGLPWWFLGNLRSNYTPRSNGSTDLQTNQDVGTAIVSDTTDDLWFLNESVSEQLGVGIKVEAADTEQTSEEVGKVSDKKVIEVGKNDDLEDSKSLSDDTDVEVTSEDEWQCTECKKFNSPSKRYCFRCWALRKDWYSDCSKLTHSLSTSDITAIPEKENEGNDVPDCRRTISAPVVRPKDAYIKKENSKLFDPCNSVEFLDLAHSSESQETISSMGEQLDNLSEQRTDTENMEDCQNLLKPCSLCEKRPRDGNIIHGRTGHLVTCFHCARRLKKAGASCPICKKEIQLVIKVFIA
Sequence (Q00987 whole entry, looked up): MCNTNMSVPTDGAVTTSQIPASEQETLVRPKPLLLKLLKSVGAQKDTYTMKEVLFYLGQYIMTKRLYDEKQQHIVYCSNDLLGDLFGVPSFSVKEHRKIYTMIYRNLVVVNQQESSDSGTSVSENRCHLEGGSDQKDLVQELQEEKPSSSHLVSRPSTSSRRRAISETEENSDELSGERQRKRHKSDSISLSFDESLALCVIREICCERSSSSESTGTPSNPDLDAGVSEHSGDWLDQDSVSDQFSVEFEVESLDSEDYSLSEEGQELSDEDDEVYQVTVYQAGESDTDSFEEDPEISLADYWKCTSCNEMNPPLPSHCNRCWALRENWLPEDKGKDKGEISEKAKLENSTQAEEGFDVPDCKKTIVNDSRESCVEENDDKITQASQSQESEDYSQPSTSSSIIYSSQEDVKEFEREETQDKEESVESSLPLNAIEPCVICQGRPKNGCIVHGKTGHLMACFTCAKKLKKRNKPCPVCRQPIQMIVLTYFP
Assay: inhibitors of human Mdm2-MdmX association, primary screen, cell-based, luminescence, split luciferase, SaOS-2, uHTS (AID 485346)
Conditions: SaOS-2 split-luciferase Mdm2/MdmX complementation, at 8 µM, active compounds read high

SMILES | inhibition
Cc1c(C)n(Cc2ccc(Cl)cc2)c2ccc(C(=O)NCCCN3CCOCC3)cc12 | 45.2%
O=C(NCCCO)c1cc2c([nH]c3ccccc32)c(-c2ccc(F)cc2)n1 | 40.9%
Cn1nccc1C(=O)NC1CCCc2c1cnn2-c1ccccc1F (stereo not given) | -1.1%
CCCn1c(O)c(CN2CCCC(C)C2)c(C)c(C#N)c1=O (stereo not given) | -48.3%
Cc1cc(N/N=C\c2ccc(Br)cc2)nc(-n2nc(C)cc2C)n1 | 35.8%
Cc1ccc2occ(/C=N/NC(=O)c3ccccc3C)c(=O)c2c1 | 68.7% (active)
O=C1CSC(c2ccc(Cl)cc2)N1 (stereo not given) | -16.7%
O=C(OC1CCOC1=O)c1ccc(-c2nc3ccccc3s2)s1 (stereo not given) | -9.1%
CC(C)Nc1ncnc2c1nnn2Cc1ccccc1 | -2.35%
O=C(CNC(=O)Cc1ccccc1)N=Nc1c(O)[nH]c2ccc(Br)cc12 | 37.6%
CN(C)c1ccc(-c2nnc(-c3cccnc3)o2)cc1 | -90.9%
CC(C)Sc1nnc([C@H](Cc2ccccc2)NC(=O)OC(C)(C)C)o1 | 2.05%
O=C(COC(=O)c1ccncc1)Nc1ccc2c(c1)OCO2 | -1.34%
CCCOc1ccc(C2=CSC3=NCCN23)cc1Cl | 28.9%
COc1ccc(N(CC(=O)NC2CCCCCCC2)S(=O)(=O)c2c(C)nn(C)c2C)cc1 | -2%
Cc1onc(-c2c(F)cccc2Cl)c1C(=O)N(C)CC(=O)Nc1cccc(F)c1 | -8.71%
COc1ccc(C(=O)/C=C/Nc2ccccn2)cc1 | 56.3% (active)
C#CCOCCOCCOCCNc1nc(N2CCN(C(=O)CCCCCCCCCCNC(=O)[C@H](CCCCN)n3cc(C)nn3)CC2)nc(N2CCN(C(=O)CCCCCCCCCCNC(=O)[C@H](CO)n3cc(CCCSC)nn3)CC2)n1 | 52.3% (active)
Cc1cccc(NS(=O)(=O)c2cccc(C(=O)NNC(=O)c3ccccc3O)c2)c1 | 46%
Cc1cc(C(=O)O)c(S(C)(=O)=O)s1 | 24.5%
CSc1nc2c(c(=O)[nH]1)C(c1cccc(Cl)c1Cl)CC(=O)N2 (stereo not given) | -2.71%
C=C(C)COc1ccc(-c2n[nH]c(C)c2-c2ccccc2OC)c(O)c1 | 53.6% (active)
Cc1c(/C=N\NC(=O)c2cc3ccccc3o2)c2ccccc2n1C | 50.8% (active)
COc1nc(N=C(N)N)nc2c(C)cccc12 | 22.9%

SMILES | inhibition
CCOC(=O)c1c(-c2ccc(C)cc2C)csc1NC(=O)CSc1nnnn1C | 73.7% (active)
COc1nnc(-c2ccc(C)c(S(=O)(=O)N(C)C)c2)c2ccccc12 | 13.5%
O=c1cc(C(F)(F)F)[nH]c(=O)n1C1CCCCC1 | -23.2%
O=C(Nc1cccc(O)c1)c1ccc(C(=O)c2ccccc2)o1 | -23.5%
Cc1ccc2[nH]c(=O)c(CN(CCCN(C)C)C(=O)Nc3cccc(Cl)c3)cc2c1 | 66.9% (active)
O=C(NCCCCO)C(F)(F)C(F)(F)C(F)(F)C(=O)NCCCCO | -22.9%
CC1(C)CC(=O)C=C(c2cccc3c2Oc2ccccc2S3)C1 | 2.33%
CC[C@]1(C(=O)OC)[C@H]2C(=O)N(Cc3ccccc3)C(=O)[C@H]2[C@H]2CN=C(SCc3ccc(C#N)cc3)N21 | 93% (active)
O=C(CN1C(=O)NC(Cc2c[nH]c3ccccc23)C1=O)Nc1ccccc1C(F)(F)F (stereo not given) | -9.67%
CC(C)(Oc1ccc(Cl)cc1)C(=O)OCC(=O)NCCc1ccc(S(N)(=O)=O)cc1 | -3.95%
COc1ccccc1N(C)C(=O)c1cc(S(=O)(=O)N2CCc3ccccc32)cn1C | 14.1%
O=C(CNC(=O)c1ccccc1)Oc1ccc([N+](=O)[O-])cc1 | -9.24%
c1ccc(C2c3[nH]c4ccccc4c3CCN2Cc2cccn2-c2cccnc2)nc1 (stereo not given) | 5.09%
O=C(NCC1CCN(Cc2ccccc2Cl)CC1)Nc1cccc(Cl)c1 | 24.2%
CCCC(CNC(=O)COC(=O)C1=NNC(=O)CC1)c1ccc(Cl)cc1Cl (stereo not given) | -11.5%
CC(C)(C)NS(=O)(=O)CC12CCC(CC1=O)C2(C)C (stereo not given) | 8.21%
CCc1ccc(-n2c(SCc3cc(=O)n4cc(Br)ccc4n3)nc3[nH]ncc3c2=O)cc1 | 41.3%
COc1ccc(S(=O)(=O)N(CC(=O)NCc2ccco2)c2ccc(F)cc2)cc1 | 10.5%
Cc1ccc2nc(-c3ccc(Br)cc3)cn2c1 | 61.7% (active)
CC(=O)NC(Cc1ccccc1)C(=O)NC1CCN(c2ncccc2[N+](=O)[O-])CC1 (stereo not given) | 20.8%
COc1cnc(-c2ccccn2)nc1Oc1ccc(C(C)(C)C)cc1 | 37.6%
Cc1c(C=O)c2ccccc2n1CCOc1ccccc1 | 11.3%
Cc1nn(Cc2ccccc2)c(C)c1C(=O)NCCN1C(=O)S/C(=C\c2ccc(F)cc2)C1=O | 26.7%
O=C(NCCc1ccccc1)C1CCN(S(=O)(=O)c2ccc(Br)s2)CC1 | 18.6%

SMILES | inhibition
CSc1ccccc1NC(=O)COC(=O)CCCOc1ccc(C)cc1 | 2.26%
COCCNC(=O)CSc1nc2sccc2c(=O)n1-c1ccccc1 | 6.49%
Cn1nnnc1SCC(=O)Nc1sccc1C(N)=O | 0.655%
Cc1nc(N=C(N)N)nc2c(C)cccc12 | 75.4% (active)
CN(Cc1ccccc1)C(=O)CSc1nc2ccccc2[nH]1 | -10.7%
CCC(CC)c1nnc(NC(=O)c2nn(C)c(=O)c3ccccc23)s1 | -51.8%
Cc1cccc(NC(=O)CSC(N)=O)c1C | 2.96%
CCN(CC(=O)Nc1ccc(OC)cc1)C(=O)CSCc1ccc(C)cc1 | 20.5%
COC(=O)CN1C(=O)[C@H]2[C@@H](/C=C/c3ccccc3)N3C(=O)CN(CC4CC4)C(=O)[C@@]3(Cc3ccccc3)[C@H]2C1=O | -8.09%
COc1ccc(NC(=O)c2sc3nc(C)nc(N4CCN(c5ccccn5)CC4)c3c2C)c(OC)c1 | 36.5%
O=C(c1ccc2c(c1)OCO2)N1CCOCC1 | 3.71%
CC1=C(C/C=C(\C)CCCC(C)CCCC(C)CCCC(C)C)C(=O)c2ccccc2C1=O (stereo not given) | -7.28%
O=C1/C(=C\c2ccccc2Cl)SC(=S)N1CCC(=O)N1CCCc2ccccc21 | 99.5% (active)
N#Cc1c(N)sc2c1CCN(C(=O)OCc1ccccc1)C2 | 17.8%
Cc1ccsc1C(=O)OCC(=O)c1cc(C)n(CC2CCCO2)c1C (stereo not given) | 94.1% (active)
CC(C)Cc1ccc(C(C)C(=N)N)cc1 (stereo not given) | -18.4%
COc1ccccc1NS(=O)(=O)c1ccc(C(=O)N2CCN(c3ccccc3O)CC2)cc1 | 19.3%
COc1cc(/C=N/NC(=O)c2ccoc2C)ccc1OCCN1CCCCC1 | 7.93%
CC(C)(C)Cc1nnc(NC(=O)c2cc(-c3ccccc3)nc3ccccc23)s1 | -22%
COC(=O)[C@@]1(C)[C@H]2C(=O)N(Cc3ccccc3)C(=O)[C@H]2[C@H]2CN=C(SCC3CC3)N21 | 16.2%
Cc1ccc(/C=C2\SC(=S)N(CCC(=O)Nc3ccc(O)cc3)C2=O)cc1 | 20.5%
CCOC(=O)Cn1nnnc1C | 15.3%
Cn1ccsc1=NC(=O)c1cc(S(=O)(=O)N2CCOCC2)ccc1Cl | 28%
C=CCn1c(SCC(=O)NCCCO)nc2sc3c(c2c1=O)CCC3 | 0.393%

SMILES | inhibition
Cc1cc(C)c(S(=O)(=O)N2C=CC(C(F)(F)F)=NCC2)c(C)c1 | 17.6%
COc1cccc(-c2cc3nc4c(c(N5CCC6(CC5)OCCO6)n3n2)CCCC4)c1 | 22.2%
Cc1cccc(-c2oc3ccc(-c4ccc5c(c4)OCO5)cc3c2C#Cc2cncn2C)c1 | 62.2% (active)
CC(C)CCN1C(=O)c2ccc(C(=O)Nc3cccc(S(N)(=O)=O)c3)cc2C1=O | 7.02%
COc1ccc(Cl)cc1NC(=O)CN(C)C(=O)c1cc2ccccc2cc1OC | 29.4%
CC[C@]1(C(=O)OC)[C@H]2C(=O)N(Cc3ccccc3)C(=O)[C@H]2[C@H]2CN=C(SCc3ccc(Cl)cc3)N21 | 99.6% (active)
Cc1nn(CCOc2ccc(Br)cc2)c(C)c1[N+](=O)[O-] | 18.2%
CCCCCCCNC(=O)C1(CC2CC(c3cccc(Br)c3)=NO2)CCN(C(=O)c2cc(OCC)c(OCC)c(OCC)c2)CC1 (stereo not given) | 18.1%
CC1O[C@H](OC2C(COC3OC(CO)C(O)[C@H](O)C3O)OC(OC3CC[C@]4(C)C(CC[C@@]5(C)[C@@H]4C=C[C@]46OC[C@@]7(CCC(C)(C)C[C@H]74)C(O)C[C@@]56C)C3(C)C)C(O)C2O)C(O)C(O)C1O (stereo not given in full) | -4.59%
CN(c1ccccc1)S(=O)(=O)c1cc(C(=O)N2CCN(c3ncccn3)CC2)ccc1Cl | 77.3% (active)
Cc1cccc(CNS(=O)(=O)c2ccc(-c3cnc(C4CC4)o3)cc2)c1 | 35.8%
C#CCOCCOCCOCCNc1nc(N2CCN(C(=O)CCCCCCCCCCNC(=O)Cn3cc(CCCCCN)nn3)CC2)nc(N2CCN(C(=O)CCCCCCCCCCNC(=O)[C@H](CO)n3cc(CCCSC)nn3)CC2)n1 | 11.3%
COc1ccc(C(CCN(Cc2ccc(OC)c(OC)c2)C(=O)CCl)c2ccccc2)cc1 (stereo not given) | 100% (active)
COC(=O)c1ccc(NC(=O)c2cc(Cl)ccc2OC)cc1 | 92.4% (active)
OC(CNCc1ccc2c(c1)OCO2)COc1ccccc1 (stereo not given) | -15.2%
O=c1c2ccccc2nc2n1C(CSCc1cccc(C(F)(F)F)c1)CS2 (stereo not given) | 0.237%
COc1ccc(CNC(=O)COC(=O)CCS(=O)(=O)c2ccc(C)cc2)cc1OC | 21.8%
CCCn1nc(C(=O)Nc2ccc3nc(C)sc3c2)c2ccccc2c1=O | 65.5% (active)
CC1CN(C(=S)Nc2ccccc2F)CC(C)O1 (stereo not given) | 28.4%
CCSc1nc(O)c(C(c2cccc(OC)c2)c2c(O)nc(SCC)[nH]c2=O)c(=O)[nH]1 | -27.3%
CN(C)CCCN(C(=O)c1ccc(S(=O)(=O)N2CCCc3ccccc32)cc1)c1nc2ccc(F)cc2s1 | 76% (active)
Cc1c(NC(=O)CSc2nnc(-c3cccnc3)n2N)c(=O)n(-c2ccccc2)n1C | -18.9%
Cn1c(C(=O)NCCCN2CCN(c3cccc(Cl)c3)CC2)cc2c(=O)n(C)c3ccccc3c21 | 76.9% (active)
